High-throughput results deposited in PubChem by National Center for Advancing Translational Sciences (NCATS).
Tb PYK inh = blocks Trypanosoma brucei pyruvate kinase; TbPYK enzyme, Kinase-Glo Plus ATP luminescence, 45 min; Potency, µM (series often up to 76.8 µM), most hits filed as inhibitors; hit rate 0.12% among 410,000; further: nearly all actives have a fitted effect of over 50% in size
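In this concentration-response screen, enzyme-free wells defined baseline while DMSO plates tracked drift. Each reaction combined TbPYK, substrate, compound and 130 uM ADP for 45 min at room temperature. Kinase-Glo Plus luminescence gave the signal.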
HCMV antiviral = human cytomegalovirus inhibition; HFF cells, HCMV-luciferase reporter, 72 h; active compounds read low; activity change, negative = inhibition, % at 57.5 µM; hit rate 4.5% among 410,000; AID 1259415; in the data active means activity change below about -60%; inconclusive means no clear call, values can overlap the other calls; inactive means above about -39%
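Two-dose cell screen: HFF monolayers treated with compounds and infected with luciferase-expressing HCMV at 1 PFU/cell, 72 h at 37C, then lysed for luciferase measurement.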
FMDV inh = foot and mouth disease virus antiviral activity. Potency, µM (series often up to 57.9 µM), actives largely listed as inhibitors. hit rate 1.2% among 410,000. FMDV antiviral cell-based qHTS; calls by dose curve; tested in HEK293T cells; further: read-out not given here; nearly all actives have a fitted effect of over 45% in size
Sm TGR inh = inhibitors of Schistosoma mansoni thioredoxin glutathione reductase | Q962Y6 | purified TGR, DTNB reduction, TNB absorbance 405 nm | Potency, µM (titrated, usually from 114 µM), usual class: inhibitors | hit rate 3% among 360,000 | AID 485364; further: nearly all actives have a fitted effect of over 60% in size
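First, TGR (20 nM dispensed) and NADPH were mixed with compound. Second, a 15 min room-temperature incubation followed. Third, further NADPH and then DTNB were added to start the reaction. Finally, TNB absorbance was monitored kinetically.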
FBPA Giardia inh = blocks Giardia fructose-bisphosphate aldolase activity; purified Giardia FBPA; A8B2U2; hit rate 0.71% among 290,000; Potency, µM (doses to about 59.6 µM), usual class: inhibitors; further: nearly all actives have a fitted effect of over 55% in size
Target sequence (A8B2U2 whole entry, looked up): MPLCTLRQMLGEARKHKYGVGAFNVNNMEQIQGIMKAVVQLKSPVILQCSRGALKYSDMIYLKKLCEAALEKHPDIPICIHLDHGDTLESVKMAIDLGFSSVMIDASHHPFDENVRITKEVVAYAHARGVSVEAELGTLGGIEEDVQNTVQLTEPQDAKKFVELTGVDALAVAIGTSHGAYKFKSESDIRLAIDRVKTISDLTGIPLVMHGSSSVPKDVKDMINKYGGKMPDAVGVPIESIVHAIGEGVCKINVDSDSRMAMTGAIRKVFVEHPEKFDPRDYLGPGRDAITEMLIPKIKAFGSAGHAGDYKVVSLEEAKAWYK
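40 nM FBPA preincubated 10 min at RT with compound (up to 57.5 uM final), then substrate plus GAPDH/TPI/NAD/arsenate coupling and diaphorase/resazurin added. Fluorescence read after 20 min at RT, 525/598 nm.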
RE007 growth inh = less growth of the S. pombe RE007 Vpr strain | hit rate 0.21% among 360,000 | Potency, µM (titrated, usually from 92.2 µM), hits mostly inhibitors | S. pombe RE007 Vpr strain, BacTiter-Glo ATP luminescence, 24 h; active means well fitted falling curve with a large enough effect; inconclusive means small, poorly fitted or top-dose-only effect; inactive means no such curve, though single readings can be large or run the other way; further: nearly all actives have a fitted effect of over 50% in size
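Fission yeast strain RE007, carrying one chromosomally integrated HIV-1 vpr copy, was seeded at OD 0.01 in PMG+AL medium with 23 nL pinned compound. After 24 h at 30 °C and 99% humidity, viability was read by BacTiter-Glo luminescence.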
Hits are given with their value; i = inactive; ? = inconclusive; nt = not tested or not shown. An excerpt weighted towards active compounds, which were near 7.7% of everything screened. Unless noted, the call rests on the fitted dose curve; in most records, active means well fitted curve in the direction sought with a large enough effect; inconclusive means small, poorly fitted or top-dose-only effect, or another doubt; inactive means no such curve, though single readings can be large; an effect the other way counts as inactive or inconclusive.

SMILES	Tb PYK inh	HCMV antiviral	FMDV inh	Sm TGR inh	FBPA Giardia inh	RE007 growth inh
COc1ccccc1NC(=O)c1cc2c(-c3ccccc3)nn(-c3ccccc3)c2s1	i	-61	i	i	nt	nt
O=c1c(-c2cc(F)cc(F)c2)nc2cnc(N3CCOCC3)nc2n1C[C@H]1CCCO1	nt	nt	i	nt	i	nt
CCCOC1(C(F)(F)F)NC(=O)N(c2ccc(Cl)cc2)C1=O (stereo unspecified)	i	i	i	i	nt	nt
Cc1ncc2c(c1CNS(=O)(=O)c1cccs1)CCN(C(=O)/C=C/c1ccc(F)cc1F)C2	nt	nt	i	nt	nt	nt
CCc1cccc(CC)c1NC(=O)c1cccc(NC(=O)c2ccccc2)c1	i	-67.4	i	i	i	i
O=C(c1ccc(Br)o1)N1CCC(c2nc3ccccc3[nH]2)CC1	i	i	i	40µM	nt	?
O=C(Nc1cc2c(cc1C(=O)c1ccccc1Br)OCCO2)c1cccc(Cl)c1	i	i	i	i	nt	nt
CC12CCC(O)CC1CCC1C2CCC2(C)C(C3=CC(=O)OC3)C(O)CC12O (stereo unspecified)	i	-97	?	nt	nt	i
CCOC(=O)N1CCN(C(=O)CCl)CC1	i	i	?	39.8µM	i	i
CCOC(=O)C1CCN(C2CCN(C(=O)c3oc4c(C)c(C)ccc4c3C)CC2)CC1	i	i	i	i	nt	i
NS(=O)(=O)c1ccc(CCNc2ccn3nc(-c4ccc(OCCN5CCOCC5)cc4)cc3n2)cc1	i	-100	i	nt	nt	i
Cn1c(/C=N/Nc2nc3ccccc3[nH]2)nc2ccccc21	i	-83.0	i	i	i	?
C=CCN1C(=O)N/C(=C/c2ccc(N3CCOCC3)o2)C1=O	nt	-63	nt	7.1µM	?	nt
COc1ccc(OC)c(CNc2ccc([N+](=O)[O-])cc2C)c1	i	-91	?	i	i	i
CCOc1ccc(S(=O)(=O)Nc2cccc(C(=O)N3CCN(c4ccccn4)CC3)c2)cc1	i	-62	i	nt	nt	i
CC(C)(C)NC(=O)N1CCC(C(=O)O)CC1	i	i	i	i	nt	nt
Cc1cccc(C(=O)n2nc(-c3ccco3)nc2NCc2ccccc2)c1	i	i	i	35µM	nt	nt
CC(=O)N1C(=O)/C(=C2\SC(=S)N(NS(=O)(=O)c3ccc(C)cc3)C2=O)c2ccccc21	i	i	i	2.5µM	i	i
Cc1cccc2cc(C#N)c(NCCCNS(=O)(=O)c3ccc(Cl)cc3)nc12	i	-67	?	i	i	i
CC(C)c1ccc(/C=N/n2c(-c3ccccc3)n[nH]c2=S)cc1	?	-66	i	i	i	i
Cc1ccccc1-c1nc(CS(=O)CC(=O)NC2CC2)c(C)o1 (stereo unspecified)	i	i	i	?	nt	i
CCN(CC)c1ccc(/C=N/Nc2nc3ccccc3[nH]2)cc1	i	nt	i	?	?	i
O=C(/C=C/c1ccccc1)Nc1cccc(C(=O)O)c1	i	i	10µM	i	i	i
Cc1ccc2onc(CNC(=O)NCc3ccc(Cl)cc3)c2c1	i	i	i	i	nt	nt
CC(=O)Nc1ccc(S(=O)(=O)N2CCC(c3nnc(-c4ccc(C)cc4)o3)CC2)cc1	?	-96	?	i	i	i
SMILES	Tb PYK inh	HCMV antiviral	FMDV inh	Sm TGR inh	FBPA Giardia inh	RE007 growth inh
Cn1c(NCCCO)nc2c1c(=O)n(Cc1cccc(F)c1)c(=O)n2C	i	i	i	i	nt	nt
CCC(=O)N1CCc2cc(Br)cc(S(=O)(=O)NCCc3ccc(OC)c(OC)c3)c21	i	i	i	i	nt	nt
COc1ccc(CNC(=O)Nc2ccc3c(c2)N(C)C(=O)c2ccccc2S3)cc1OC	i	?	?	?	nt	nt
O=C(CSc1nnc(-c2ccncc2)n1Cc1ccco1)Nc1ccccc1F	i	?	i	50.1µM	i	i
Cc1ccc(CNC(=O)C(=O)NCC(c2ccco2)S(=O)(=O)c2ccc(C)cc2)cc1 (stereo unspecified)	i	i	i	i	nt	nt
Cc1cccc(CSc2ncc(Cl)c(C(=O)Nc3nnc(C)s3)n2)c1	i	i	i	i	nt	nt
O=[N+]([O-])c1ccc2cn(-c3ccccc3)nc2c1	i	-68	i	i	i	?
CC(OC(=O)C1CCN(S(=O)(=O)c2ccc(C(C)(C)C)cc2)CC1)C(=O)N(C)C1CCCCC1 (stereo unspecified)	i	?	39.8µM	nt	nt	i
Nc1c(C(=O)NCC2CCCO2)sc2nc3c(c(-c4ccco4)c12)CC/C3=C\c1ccco1 (stereo unspecified)	i	?	i	18µM	?	i
COC(=O)C1=C(C)NC2=C(C(=O)c3ccccc32)C1c1cccc(OC)c1 (stereo unspecified)	i	i	i	i	i	i
Cc1noc(/C=C/c2ccco2)c1S(=O)(=O)N1CCC(C(=O)Nc2ccc(F)cc2F)CC1	i	?	?	i	nt	nt
O=C(NC1CCCCC1)N(CCN1CCOCC1)Cc1cc2cc3c(cc2[nH]c1=O)OCCO3	i	?	i	i	i	i
O=C(CCC(=O)c1ccccc1)NCCc1c[nH]c2ccccc12	i	i	i	i	i	i
Cc1ccc(-c2c[n+](Cc3ccc(Cl)c(Cl)c3)c3n2CCC3)cc1	i	-99	i	i	i	i
COc1ccc(C2C(C(=O)/C=C/c3ccco3)=C(O)C(=O)N2CCN2CCOCC2)cc1OC (stereo unspecified)	i	i	i	11µM	?	i
CC1CCCCc2cc(O)ccc2OC(=O)CC1 (stereo unspecified)	nt	i	nt	nt	nt	nt
CC(=O)Nc1ccc(C(=O)CN2CCN(c3ccccc3)CC2)cc1	i	i	i	14µM	i	i
COc1ccc(OCc2cc(/C=N\NC(=O)c3ccccc3)ccc2OC)cc1	i	?	i	i	nt	i
CN1C(=O)C(=Cc2cn(CC#N)c3ccccc23)C(=O)N(C)C1=O	i	i	i	i	i	i
COc1ccc(C(=O)Oc2ccc(N(C)S(=O)(=O)c3ccccc3)cc2)cc1[N+](=O)[O-]	i	-99	i	i	i	i
COc1ccc(C2COc3cc(O)ccc3C2)c(OC)c1O (stereo unspecified)	i	i	?	nt	nt	i
CN(c1ccccc1)S(=O)(=O)c1cccc(NC(=O)c2ccc(Cl)c([N+](=O)[O-])c2)c1	i	i	32µM	nt	nt	i
CCOc1ccccc1-c1nc(CN2CCN(C(=O)c3ccco3)CC2)c(C)o1	i	i	i	?	i	i
CCCCC/C=C\C/C=C\C/C=C\C=C\C(O)CCCC(=O)O (stereo unspecified)	nt	nt	nt	nt	i	nt
O=C(O)c1ccccc1Nc1ccc([N+](=O)[O-])cc1C(=O)O	i	i	i	i	i	i
O=C(CSc1cn(CCNC(=O)c2ccccc2F)c2ccccc12)Nc1ccc(F)cc1	i	i	i	i	nt	nt
